# Only some compounds are listed: those with a hit (about 12% of all), similar ones and a draw of the others.
# Sfp inh = Sfp phosphopantetheinyl transferase inhibition. Q9F4F7. 310,000 tested, 3.5% active. AID 1490. Potency, µM, for the others: largest response in the series, negative = inhibition, most hits filed as inhibitors. Biochemical Sfp PPTase activity, qHTS;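 also: the enzyme is Sfp with the accession as filed and its product quenches rhodamine fluorescence; 0% = enzyme reaction without inhibitor and -100% = no enzyme wells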
#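 Step 1, compound plus 15 nM Sfp-PPTase, 15 min, room temperature. Step 2, add rhodamine-CoA (5 uM) and BHQ-2-YbbR (12.5 uM). Step 3, read 525/598 nm fluorescence at 0 and 30 min.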
# HP1b chromo inh = inhibitors of HP1-beta chromodomain binding to methylated histone tails; AID 540317; P83916; Potency, µM (series often up to 114 µM), for the others: top-dose activity change, negative = inhibition, actives largely listed as inhibitors; 390,000 tested, 0.56% active; AlphaScreen HP1-beta / biotin-H3K9me3 peptide binding; also: nearly all actives have a fitted effect of over 70% in size
# Target sequence (P83916 whole entry, looked up): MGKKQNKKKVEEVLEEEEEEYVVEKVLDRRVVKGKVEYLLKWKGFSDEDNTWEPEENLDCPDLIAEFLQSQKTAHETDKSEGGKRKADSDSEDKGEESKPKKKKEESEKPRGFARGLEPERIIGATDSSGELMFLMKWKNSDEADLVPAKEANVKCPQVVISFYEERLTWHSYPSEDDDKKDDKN
#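 HP1-beta protein (50 nM final) preincubated 30 min at room temperature with biotinylated H3(1-18)K9me3 peptide (50 nM) in PBS pH 7.4, 0.01% Tween-20, then compound added for 30 min. AlphaScreen streptavidin donor/nickel chelate acceptor beads (10 ug/mL final), 30 min dark, luminescence read.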
# TDP1 inh = inhibitors of human tyrosyl-DNA phosphodiesterase TDP1; Q9NUW8; recombinant TDP1, AlphaScreen DNA substrate cleavage; Potency, µM (highest dose often 130 µM), without a hit: at the highest dose activity change, negative = inhibition, actives largely listed as inhibitors; 350,000 tested, 0.28% active; AID 485290; also: % is scaled to controls: 0 for no effect and ±100 for the full control effect; nearly all actives have a fitted effect of over 40% in size
#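 Recombinant human Tdp1 (E. coli-expressed, 1 nM final) preincubated with compounds 15 min at room temperature, then 5'-biotin/3'-phosphotyrosine-FITC DNA substrate (15 nM final) added for 5 min. AlphaScreen beads (10 ug/ml final) added 10 min; cleavage lowers signal.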
# BAZ2B block = blocks human BAZ2B | Q9UIF8 | AlphaScreen BAZ2B-H3K14Ac peptide displacement | Potency, µM (series often up to 114 µM), for inactives: at the highest dose activity change, negative = inhibition, actives largely listed as inhibitors | 360,000 tested, 4.4% active; also: % is scaled to controls: 0 for no effect and ±100 for the full control effect; nearly all actives have a fitted effect of over 60% in size
#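 AlphaScreen displacement: compounds (up to 110uM) incubated 30 min at room temperature with a preformed 50 nM BAZ2B/50 nM biotinylated H3K14Ac peptide complex in PBS pH 7.4 with Tween-20. Donor and acceptor beads at 10 ug/mL final added, 20 min light-protected before reading.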
# G9a block = G9a (human) methyltransferase inhibition | Q96KQ7 | G9a H3K9 monomethylation, AlphaScreen, 2 h | Potency, µM (titrated, usually from 102 µM), for inactives: at the top dose activity, negative = inhibition, usual class: inhibitors | 350,000 tested, 8.8% active | AID 504332; also: % is scaled to controls: 0 for no effect and ±100 for the full control effect; nearly all actives have a fitted effect of over 75% in size
# Target sequence (Q96KQ7 913-1193 limits assumed): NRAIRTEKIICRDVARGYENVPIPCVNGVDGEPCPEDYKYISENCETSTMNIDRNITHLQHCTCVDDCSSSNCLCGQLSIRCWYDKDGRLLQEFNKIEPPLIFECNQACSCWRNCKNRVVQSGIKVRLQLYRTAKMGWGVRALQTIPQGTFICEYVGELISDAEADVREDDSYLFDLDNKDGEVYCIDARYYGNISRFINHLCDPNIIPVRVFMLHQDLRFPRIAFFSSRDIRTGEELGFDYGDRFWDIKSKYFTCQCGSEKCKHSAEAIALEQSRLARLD
#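 Signal arises when biotinylated H3K9 peptide, once monomethylated, bridges streptavidin donor and antibody-captured acceptor beads. Enzyme at 20 nM was preincubated 15 min with test compounds; peptide 500 nM and SAM 20 uM then reacted for 2 h.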
# JMJD2A Tudor = JMJD2A Tudor domain (human) inhibition; 390,000 tested, 4.4% active; O75164; AID 504339; AlphaScreen JMJD2A-Tudor / H3K4me3 peptide binding; Potency, µM (titrated, usually from 114 µM), without a hit: at the highest dose activity change, negative = inhibition, usual class: inhibitors; also: % is scaled to controls: 0 for no effect and ±100 for the full control effect; nearly all actives have a fitted effect of over 50% in size
# Numbers without * were called inactive; ? = inconclusive; . = no result given; ! = not active in a repeat; [ ] = remark or other dose. Calls follow the shape of the dose curve; as a rule, active = well fitted curve in the direction sought with a large enough effect; inconclusive = small, poorly fitted or top-dose-only effect, or another doubt; inactive = no such curve, though single readings can be large; an effect the other way counts as inactive or inconclusive. Potency is read from the fitted curve at half-maximal effect.
SMILES,Sfp inh,HP1b chromo inh,TDP1 inh,BAZ2B block,G9a block,JMJD2A Tudor
Clc1ccccc1-c1cncnc1NCCc1cnc[nH]1,1.1%,.,.,.,0.0%[0.501 µM],.
O=C1NC(=O)C(=CN2CCc3ccccc32)C(=O)N1,-28.8%,2.0%,-1.8%,-2.8%,12.6µM*,-18.4%
O=C(C[N+]12CCC(CC1)C(CO)C2)c1ccc([N+](=O)[O-])cc1 (stereo unspecified),5.4%,53.6%,2.5%,-13.1%,35.5µM*,-7.5%
N[C@@H](Cc1ccc(N(CCCl)CCCl)cc1)C(=O)O,?,25.0%,15.0%,-27.2%,7.94µM*,-26.6%
CN1C(=O)[C@]23CC4=CC=C[C@H](O)[C@H]4N2C(=O)[C@@]1(CO)SS3,2.51µM*,.,5.6%,.,.,.
O=C(Nc1ccccc1)N(Cc1ccc2c(c1)OCO2)C1CCN(Cc2ccccc2)CC1,.,26.7%,8.7%,?,-35.4%[59 µM],-30.0%
COc1ccc(C(c2nnnn2CC2CCCO2)N2CCN(c3ccccc3)CC2)cc1 (stereo unspecified),?,-1.2%,8.2%,50.1µM*,-41.7%[59 µM],?
CC[C@H](C)[C@H](NC(=O)[C@H](CCCN=C(N)N)NC(=O)[C@H](CCCN=C(N)N)NC(=O)[C@H](CC(C)C)NC(=O)[C@H](Cc1ccccc1)NC(=O)CNC(=O)CNC(=O)[C@@H](N)Cc1ccc(O)cc1)C(=O)N[C@@H](CCCN=C(N)N)C(=O)N1CCC[C@H]1C(=O)N[C@@H](CCCCN)C(=O)N[C@@H](CC(C)C)C(=O)N[C@@H](CCCCN)C(=O)O,?,.,9.5%,.,37.2%[59 µM],.
CCCCCSc1cc(OC)c(CCN(C)C)cc1OC,-11.7%,?,9.2%,44.7µM*,3.5%[59 µM],?
Oc1cc[c]([Hg][Cl])cc1,0.0562µM*,.,.,.,?,.
CCc1n[nH]c(CCN)n1,-16.5%,10.0%,0.0%,-13.1%,56.2µM*,?
COc1cccc(N2C(=O)CC(=O)NC2=O)c1,-22.0%,2.9%,-5.2%,-7.1%,?,-24.6%
CC(C)[N+](=O)[O-],.,.,7.0%,.,.,.
O=C(CN1CCCCC1)c1ccccc1F,15.9%,52.5%,4.9%,-12.5%,25.1µM*,-5.8%
COC(=O)COc1ccc(/C=C2\C(=O)NC(=S)N(c3ccc(C)cc3)C2=O)cc1OC,39.8µM*,16.8%,.,-30.5%,11.2µM*,?
CN1CCC(c2c[nH]c3ccccc23)C1 (stereo unspecified),-2.7%,12.8%,.,-27.1%,-39.2%[59 µM],-15.5%
O=C(O)c1nn(Cc2ccc(Cl)c(Cl)c2)c2ccccc12,7.7%,.,8.5%[56.1 µM],.,.,.
S=c1[nH]nc(C2CC2)n1Cc1ccccc1,56.2µM*,-15.7%,0.0%,.,6.31µM*,15.8µM*
Cc1ccc(CN2CCN(Cc3ccccc3F)CC2)cc1,-27.2%,?,-9.2%,22.4µM*,12.6µM*,20µM*
Cc1cc(C(=O)OCC(=O)Nc2ccc(F)cc2F)c(C)n1C1CC1,.,28.2%,1.9%,-4.7%,-4.8%[0.501 µM],-9.8%
CC(=O)c1ccc(OC(C)C)c(Cc2c(O)[nH]c(=S)[nH]c2=O)c1,22.4µM*,26.2%,9.0%,-12.5%,.,0.3%
COc1ccccc1CN1CC[C@@]2(CCCN(C(=O)Oc3ccccc3)C2)C1,-2.0%,.,.,.,5.8%[12.7 µM],.
N#Cc1c(/N=C/C2C(=O)NC(=S)NC2=O)sc2c1CCCC2,22.4µM*,6.0%,.,?,28.2µM*,-34.3%
CCc1ccccc1N1C(=O)/C(=C/c2ccc(N3CCN(C)CC3)o2)C(=O)NC1=S,-6.9%,?,-2.6%,?,?,56.2µM*
Cc1n[nH]c(C)c1CCCCOc1ccc([N+](=O)[O-])cc1,5.7%,17.8%,.,-19.7%,50.1µM*,-15.0%
SMILES,Sfp inh,HP1b chromo inh,TDP1 inh,BAZ2B block,G9a block,JMJD2A Tudor
CCCNc1nc(-c2cc(C(=O)Nc3ccccc3)on2)cc(C(C)C)n1,.,52.1%,.,.,.,-8.6%
COc1cccc(-n2c(=S)[nH]c3ccccc3c2=O)c1,16.6%,35.7%,-2.5%,-8.5%,4.6%,-1.4%
Clc1ccc([C@H](Cn2ccnc2)OCc2csc3c(Cl)cccc23)c(Cl)c1,-7.9%,.,19.5%[21 µM],.,-26.4%[21.5 µM],.
COC1=CC(=O)O[C@@H](/C=C\c2ccccc2)C1,11.6%,.,9.7%[21 µM],.,29.4%[21.5 µM],.
Cc1cc(C(=O)CS(=O)c2ccc(F)cc2)cc(C)c1OC(=O)N(C)C (stereo unspecified),?,34.5%,-8.8%,-12.7%,39.8µM*,-6.9%
Cn1c(O)c(C(c2ccccn2)c2c(O)n(C)c(=S)[nH]c2=O)c(=O)[nH]c1=S,79.4µM*,35.3%,-5.9%,50.1µM*,21.9%[0.0925 µM],79.4µM*
CC(O)C(C)OC(=O)[C@@H]1C[C@@H]2c3cccc4c3c(cn4C(C)C)C[C@H]2N(C)C1 (stereo partly specified),?,.,12.4%[56.1 µM],.,44.7µM*!,.
CCn1c(O)c(/C=N/NC(=O)c2ccncc2)c(=O)[nH]c1=S,-6.5%,47.7%,2.8%,35.5µM*,-22.4%[59 µM],70.8µM*
O=c1[nH]c(=O)n(CCC2=CCCCC2)c(O)c1/C=N/Nc1cccc2ccccc12,-26.5%,31.6µM*,.,?,1.78µM*,-10.3%[11.4 µM]
CCCC(=O)c1cc(CP(=O)(OCC)OCC)oc1C,?,32.1%,1.4%,-11.4%,7.94µM*,-12.8%
CCOc1ccccc1OCCCCN1CCCC1,?,?,2.2%,?,?,31.6µM*
COc1cc(CC(=O)OCC2=C[C@H]3[C@@H]4C(C)(C)[C@]4(OC(C)=O)[C@H](OC(=O)Cc4ccccc4)[C@@H](C)[C@]3(O)[C@@H]3C=C(C)C(=O)[C@@]3(O)C2)ccc1O,-2.1%,.,10.2%,.,?,.
CC(C)n1c(N2CCN(S(=O)(=O)c3cccc([N+](=O)[O-])c3)CC2)nc2ccccc21,-1.5%,19.7%,.,-11.0%,.,?
Cc1[nH]n(-c2ccccc2)c(=O)c1C(C[N+](=O)[O-])c1ccccc1Cl (stereo unspecified),2.3%,4.9%,11.9%,?,?,-17.1%[11.4 µM]
CS/C(N)=C(C#N)/C(C#N)=C(\N)SC,?,.,1.0%,.,?,.
COc1cc(CN2CCN(C(=O)COc3ccccc3)CC2)cc(OC)c1OC,-23.2%,-19.6%,-2.5%,?,?,3.16µM*
Cn1cccc1CN1CCN(C(=O)COc2ccccc2)CC1,-15.3%,?,2.9%,44.7µM*,?,7.08µM*
C[C@@H](COc1ccccc1)N(CCCl)Cc1ccccc1,13.7%,.,12.8%[21 µM],.,1.5%[21.5 µM],.
CC(=O)Nc1ccc(N(C(=O)Cn2nnc3ccccc32)C(C(=O)NC2CCCC2)c2ccc(O)c(O)c2)cc1 (stereo unspecified),-14.3%,-14.6%,-1.2%,-18.5%,50.1µM*,-16.7%
CC(=O)N1CCCSC1=Nc1ccccc1,10.1%,39.6%,2.4%,-11.9%,-0.1%,2.1%
Cn1c(=O)oc2cc(S(=O)(=O)N3CCCC(C(=O)N4CCN(c5cccc(Cl)c5)CC4)C3)ccc21 (stereo unspecified),.,26.9%,3.8%,-11.6%,?,-14.6%
CN1CCN(Cc2c(F)cccc2Cl)CC1,?,?,5.1%,63.1µM*,22.4µM*,10µM*
